Screens: PubChem BioAssay, National Center for Advancing Translational Sciences (NCATS)
Only some compounds are listed: those with a hit (about 21% of all), similar ones and a draw of the others.
SARS PLpro yeast = qHTS of Yeast-based Assay for SARS-CoV PLP; S. cerevisiae expressing SARS-CoV PLpro, growth rescue; Potency, µM (titrated, usually from 32.9 µM), for inactives: top-dose activity, positive = growth rescue, usual class: activators; 330,000 compounds, 0.19% hits; AID 485353, 2010; further: potency means the concentration at half of the fitted maximal effect; 0% is about no effect; nearly all actives have a fitted effect of over 55% in size
Pf growth 48h = Primary qHTS for delayed death inhibitors of the malarial parasite plastid, 48 hour incubation; 310,000 compounds, 5.9% hits; AID 504832, 2011; P. falciparum luciferase growth in erythrocytes, 48 h; Potency, µM (series often up to 28.7 µM), for inactives: at the top dose activity change, negative = inhibition, most hits filed as inhibitors; active means well fitted inhibition curve with a large enough effect; inconclusive means small, poorly fitted or top-dose-only effect, or another doubt; inactive means no such curve, though single readings can be large or run the other way; further: potency means the concentration at half of the fitted maximal effect; on the % scale 0 is the no-effect control and ±100 the full control effect
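Here the parasites carry a stable luciferase gene and grow inside erythrocytes in Albumax-based RPMI medium with compound for one erythrocytic cycle. Activity is scored as loss of luminescent signal.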
NS1 inh = qHTS Assay for Inhibitors of Influenza NS1 Protein Function | AID 2326, 2010 | Potency, µM (doses to about 46.1 µM), for inactives: top-dose activity, positive = more growth | 270,000 compounds, 0.4% hits; further: potency means the concentration at half of the fitted maximal effect; actives are rising curves; nearly all actives have a fitted effect of over 50% in size
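A cell-based growth assay was used: compounds that relieve NS1-induced slow growth of budding yeast raise OD600. Assay medium was yeast nitrogen base with ammonium sulphate and -URA supplement, pH 6.0, with 2% galactose.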
Pf growth 96h = Primary qHTS for delayed death inhibitors of the malarial parasite plastid, 96 hour incubation; P. falciparum luciferase reporter growth, 96 h; Potency, µM (series often up to 28.7 µM), without a hit: at the top dose activity change, negative = inhibition, hits mostly inhibitors; 320,000 compounds, 6.9% hits; AID 504834, 2011; active means well fitted inhibition curve with a large enough effect; inconclusive means small, poorly fitted or top-dose-only effect, or another doubt; inactive means no such curve, though single readings can be large or run the other way; further: potency means the concentration at half of the fitted maximal effect; on the % scale 0 is the no-effect control and ±100 the full control effect
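Cell-based qHTS: luciferase-tagged P. falciparum in erythrocytes (2% hematocrit, 0.05% parasitemia final) incubated with compounds for 96 hours, 37 C, 5% CO2; luciferase detection reagent then added and luminescence measured.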
CHX counter = Cycloheximide Counterscreen for Small Molecule Inhibitors of Shiga Toxin. max response, %. 300,000 compounds, 12% hits. cell reporter, cycloheximide protein synthesis inhibition counterscreen; in the data active means max response mostly above about 13%, no sharp cut-off; inactive means mostly below about 14%; further: read at 38.3 µM for the half of the compounds with a filed dose; 0% is about no effect
Shiga toxin inh = A qHTS for Small Molecule Inhibitors of Shiga Toxin; Vero cells, Shiga toxin protein synthesis inhibition reporter; inhibition, % at 38.7 µM; 290,000 compounds, 9.2% hits; AID 2315, 2010; in the data active means inhibition mostly above about 28%, no sharp cut-off; inactive means mostly below about 43%; further: 0% is about no effect
* marks the source's active call; other numbers are inactive results; ? = inconclusive; . = no result shown. Unless noted, the call rests on the fitted dose curve.

SMILES	SARS PLpro yeast	Pf growth 48h	NS1 inh	Pf growth 96h	CHX counter	Shiga toxin inh
CC(NS(=O)(=O)c1cccc(Cl)c1)C(=O)Nc1ccc(-c2nc3ccccc3s2)cc1 (stereo unspecified)	-1%	?	9%	.	38*	44
N#Cc1c(N)nc(SC2CCCCC2=O)c(C#N)c1-c1ccco1 (stereo unspecified)	.	.	-3%	.	.	.
OC(CN1CCCCC1)CN(c1ccccc1)c1ccccc1 (stereo unspecified)	1%	.	-7%	9.3µM*	-2	-16
Cc1ccc(CNC(=O)c2csc3c2CCCCC3)cc1	2%	11%	3%	?	-1	12
CCC(C)NC(=O)C1CCN(S(=O)(=O)c2ccc(OC)cc2)CC1 (stereo unspecified)	-2%	2%	-23%	.	-1	-9
O=C(CSc1ccccn1)Nc1nc2ccc(Br)cc2s1	-13%	-6%	-5%	?	25*	38
CC(C)CCN(C(=O)Nc1ccc(Cl)cc1)C1CCN(C(C)C)CC1	-1%	13µM*	.	?	18	-13
CC[C@H](CO)Nc1nc(Nc2cccc(Cl)c2)c2ncn(C(C)C)c2n1	-1%	12µM*	-1%	5.2µM*	10*	22
Cc1cc(C)n(CCc2nc(-c3ccc(-c4ccccc4)cc3)cs2)n1	-1%	171%	3%	157%	58*	88*
Cc1ccc2cccc(S(=O)(=O)N3CCCc4ccccc43)c2n1	1%	-24%	-4%	0%	-2	-9
Cc1ccc(S(=O)(=O)NNC(=S)NCC2CCCO2)cc1 (stereo unspecified)	-5%	22%	-3%	21%	-5	-11
CCc1ccc(OCC(=O)NC(NC(=S)Nc2ccccc2C)C(Cl)(Cl)Cl)cc1 (stereo unspecified)	11%	?	11%	?	-5	-6
Cc1ccc(NC(=S)Nc2cccc3ccccc23)cc1F	3%	?	-5%	39%	42*	81*
COc1ccccc1C(=O)N1CCN(C2CCN(Cc3ccccc3)CC2)CC1	.	11%	-22%	0%	43*	-5
CCOC(=O)CC1(NC(=O)C2CCC(=O)N(CCc3ccccc3)C2)CCCCC1 (stereo unspecified)	-1%	-4%	10%	?	20*	30*
c1ccc(-c2csc(Nc3cccnc3)n2)nc1	-5%	96%	-37%	24%	35*	44*
O=C(NCCc1cccc(Cl)c1)c1ccc2c(c1)OCO2	-12%	-31%	-46%	3%	32*	56*
N/C(Cc1cccc2ccccc12)=N\OC(=O)c1ccc(Br)o1	-6%	?	.	22%	18	47
O=C(NNC(=O)C12CC3CC(CC(C3)C1)C2)c1csc(N2CCOCC2)n1	2%	?	.	13µM*	.	.
COc1ccc(O)c(/C=N/n2c(-c3ccco3)csc2=Nc2cccnc2)c1	-4%	-12%	8%	-19%	-2	-21
Cc1ccc(-c2noc(CN3CCCCC3)n2)cc1	0%	.	4%	166%	49*	91*
Oc1ccc(C2C(c3ccccc3)=NN=C(c3ccccc3F)N2O)c(O)c1 (stereo unspecified)	21%	-15%	6%	?	8	14
CCCNC(=O)c1ccc(N2CCC3(CC2)CC(c2ccccc2)=NO3)c(N)c1	0%	?	19%	?	-3	10
CC1CCCCN1c1nc(-c2ccncc2)nc2ccccc12 (stereo unspecified)	-13%	8.3µM*	-48%	4%	-6	-3
O=C(Nc1nncs1)c1ccc2c(c1)OCO2	-2%	73%	-5%	?	22*	55*
SMILES	SARS PLpro yeast	Pf growth 48h	NS1 inh	Pf growth 96h	CHX counter	Shiga toxin inh
COc1ccc(NC(=O)C2CCN(S(=O)(=O)c3c(C)noc3/C=C/c3cccs3)CC2)cc1Cl	.	.	.	.	11	14
[O-]/[N+](=C/c1ccc(F)cc1)c1ccc(Cl)cc1	4%	121%	-1%	-12%	54*	53
COc1cc(NC(=O)C2CCCN2C(=O)OCc2ccccc2)cc(OC)c1 (stereo unspecified)	1%	7.4µM*	-11%	0%	-3	-11
O=C(Nc1cccnc1Cl)c1ccc2c(Cl)c3c(nc2c1)CCC3	-8%	241%	.	-9%	23*	44
Cc1c(C(=O)C(=O)N2CCCc3ccccc32)c2ccccc2n1C	18%	-20%	0%	?	9	-3
CCCCc1c(O)nc(SCC(=O)c2ccccc2)n(-c2ccccc2OC)c1=O	0%	-11%	16%	-5%	-1	-3
CCCCCCC(=O)N1CCCC(c2nc(-c3cccc(OC)c3)no2)C1 (stereo unspecified)	-1%	-7%	-58%	32%	-2	14
O=C(O)c1cc(S(=O)(=O)N2CCCCC2)ccc1F	0%	8%	12%	131%	-2	-17
O=C(Nc1ccc([N+](=O)[O-])cc1)c1cc(-c2ccccn2)nc2c(Cl)cccc12	-1%	18%	3%	15µM*	-2	-5
COc1ccc(CN(C)C2CCCCC2)c(C)c1C	0%	.	7%	-12%	4	4
COc1ccccc1C(=O)Nc1nnc(C)s1	6%	145%	-49%	.	39*	81*
CC(C)(C)OC(=O)N1CCCC1C(=O)NC1COC2CC(n3ccc(=O)[nH]c3=O)OC12 (stereo unspecified)	.	.	.	.	-2	-7
Cc1ccc(CN2CC(C(=O)N3CCN(S(=O)(=O)c4c(F)cccc4F)CC3)CC2=O)cc1 (stereo unspecified)	-2%	?	.	?	.	.
CCN(CC)c1ccc(/C=C(\C#N)c2nc(-c3cccs3)c(NC(C)=O)s2)cc1	-3%	13µM*	?	7.4µM*	0	-10
CN1CCCC1CCNc1ccc2oc3ccccc3c(=O)c2c1 (stereo unspecified)	-2%	84%	2%	-64%	25*	44
N#CCCN(C(=O)COC(=O)CCc1nc2ccccc2c(=O)[nH]1)c1ccccc1F	-3%	-8%	.	?	.	.
Cn1c(=O)cc(OCC(=O)NCc2cccs2)c2ccccc21	5%	0%	.	?	18	51*
CN1CCCC1CCNc1ccc2c(=O)c3ccccc3oc2c1 (stereo unspecified)	-3%	44%	0%	152%	41*	33
COC(=O)C1=C(NC(=O)c2ccccc2[N+](=O)[O-])CCS1	2%	-15%	.	-8%	9	-9
